Screens: PubChem BioAssay, National Center for Advancing Translational Sciences (NCATS)
PI4K2A inh = inhibitors of human PI4K2A; Q9BTU6; purified PI4K2A, ADP-Glo luminescence, 1 h; hits give low values; activity change, negative = inhibition, % at 76.9 µM; 420,000 tested, 0.13% active; in the data active = activity change below about -50%; inconclusive = mostly about -30% to -49%;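 also: -100% = wells without enzyme as full effect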
Target sequence (Q9BTU6 whole entry, looked up): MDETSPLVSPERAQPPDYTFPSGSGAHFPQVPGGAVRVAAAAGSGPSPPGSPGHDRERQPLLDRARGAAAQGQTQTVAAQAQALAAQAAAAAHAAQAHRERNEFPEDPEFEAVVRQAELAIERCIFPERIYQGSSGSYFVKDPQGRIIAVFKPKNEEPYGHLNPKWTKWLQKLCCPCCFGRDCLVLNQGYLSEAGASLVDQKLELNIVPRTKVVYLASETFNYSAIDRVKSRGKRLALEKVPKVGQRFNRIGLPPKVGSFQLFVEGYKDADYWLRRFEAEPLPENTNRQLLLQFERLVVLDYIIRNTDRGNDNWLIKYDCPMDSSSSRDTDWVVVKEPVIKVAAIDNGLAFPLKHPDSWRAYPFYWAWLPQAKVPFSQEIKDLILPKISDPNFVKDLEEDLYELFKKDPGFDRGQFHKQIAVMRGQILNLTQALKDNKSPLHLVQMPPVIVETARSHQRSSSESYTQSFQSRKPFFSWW
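ADP-Glo luminescence measured ADP generated by PI4K2A enzyme (4 ug/mL before mixing) with 1.2 mM PI substrate (pre-mix) and 300 microM ATP (pre-mix). Tris pH7.5 buffer with MgCl2, Triton X-100; 1 h reaction at ambient temperature.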
VDR inh = blocks the human vitamin D receptor. Potency, µM, without a hit: max response, negative = inhibition, most hits filed as inhibitors. VDR-SRC2-3 peptide fluorescence polarization, 2 h. 400,000 tested, 0.93% active. P11473; also: potency is read from the fitted curve at half-maximal effect
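Compounds are added to VDR with labelled SRC2-3 coactivator peptide and held 2 h at room temperature. Inhibition of the VDR–peptide interaction is then read as a change in fluorescence polarization.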
GLS inh = inhibitors of human glutaminase (GLS) | AID 624170 | GLS enzymatic activity, qHTS titration | O94925 | 410,000 tested, 0.21% active | Potency, µM (titrated, usually from 45.5 µM), inactives show at the top dose activity change, negative = inhibition, hits mostly inhibitors; also: potency is read from the fitted curve at half-maximal effect
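Enzyme dispensed in phosphate buffer (45 mM, pH 8.2, 0.02% Tween-20), compounds pinned in, then 1 mM L-glutamine solution and the glutamate oxidase–HRP–Amplex Red mix added; fluorescence read immediately and again after 30 min at room temperature.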
PLK1 PBD inh = blocks phosphopeptide binding to human PLK1 polo-box domain; Plk1 PBD binding of FITC phosphopeptide, fluorescence polarization; 360,000 tested, 2.8% active; Potency, µM, without a hit: max response, negative = inhibition, actives largely listed as inhibitors; also: potency is read from the fitted curve at half-maximal effect; series mostly up to about 57 µM; nearly all actives have a fitted effect of over 65% in size
KAT2A inh = inhibitors of human GCN5L2 histone acetyltransferase; 390,000 tested, 0.21% active; AID 504327; GCN5L2 HAT assay, ThioGlo1 CoA-SH fluorescence; Potency, µM (doses to about 58.9 µM), for the others: at the highest dose activity change, negative = inhibition, actives largely listed as inhibitors; Q92830; also: potency is read from the fitted curve at half-maximal effect
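Compounds, pin-transferred from DMSO stocks, meet 20nM GCN5L2 for 15 min before the reaction begins with H3(1-25) peptide (75uM) and acetyl-CoA (70uM). Thiol-reactive ThioGlo1 reports CoA release over 20 min at room temperature.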
The depositor's hits bear a star; ? = inconclusive; . = no result given. Only some compounds are listed: those with a hit (about 3.1% of all), similar ones and a draw of the others. Unless noted, calls follow the shape of the dose curve; as a rule, active = well fitted curve in the direction sought with a large enough effect; inconclusive = small, poorly fitted or top-dose-only effect, or another doubt; inactive = no such curve, though single readings can be large; an effect the other way counts as inactive or inconclusive. Unless noted, % is scaled to controls: 0 for no effect and ±100 for the full control effect.

SMILES | PI4K2A inh | VDR inh | GLS inh | PLK1 PBD inh | KAT2A inh
Cn1c(=O)c2c(ncn2CC(=O)N2CCN(S(=O)(=O)c3ccc(F)cc3)CC2)n(C)c1=O | -1 | 2% | -8% | 0% | 0%
Nc1cccc2c1C(=O)N(C(=O)c1cccc(S(=O)(=O)N3CCCCCC3)c1)C2=O | 11 | ? | 51% | 3.2µM* | -4%
CCCCn1c2nc3ccccc3nc2c2c(=O)n(CCC)cnc21 | 7 | 1% | 11% | -11% | -3%
CC(C)C[C@H](NC(=O)[C@@H](Cc1c[nH]c2ccccc12)NC(=O)[C@H](Cc1ccc(O)cc1)NC(=O)[C@H](CO)NC(=O)[C@H](Cc1c[nH]c2ccccc12)NC(=O)[C@H](Cc1cnc[nH]1)NC(=O)[C@@H]1CCC(=O)N1)C(=O)N[C@@H](CCCN=C(N)N)C(=O)N1CCC[C@H]1C(=O)NCC(N)=O | . | 15% | . | . | -18%
CCCCC[C@@H](/C=C/C1C(=O)C=C[C@H]1C/C=C\CCCC(=O)O)OC(C)=O (stereo partly specified) | -5 | 79µM* | -2% | ? | .
O=C(C=Cc1cccs1)c1ccccc1 | -2 | ? | 6% | -4% | .
CC(Cl)C(=O)NNC(=O)CNS(=O)(=O)c1ccccc1 (stereo unspecified) | -6 | -6% | 3% | 27µM* | 11%
CC(=O)Nc1sc2c(c1C(N)=O)CCCC2 | -5 | 4% | 12% | -10% | ?
CCOC(=O)C(CC)Sc1c(CC)cnc2c1c(=O)n(C)c(=O)n2C (stereo unspecified) | -7 | 6% | -5% | . | -4%
CC(C)=NOc1nc(N(C)C)nc(N2CCOCC2)n1 | 0 | ? | -15% | 30µM* | -2%
C=CCn1c(COc2ccc(Cl)cc2)nnc1SCC(=O)N/N=C/c1cccc(O)c1 | 1 | -1% | -2% | -1% | -4%
Nc1c(C(=O)Nc2nc3ccccc3s2)sc2nc(-c3cccs3)ccc12 | -63* | 32% | 6% | -23% | -24%
COc1cccc(N2CCN(C(=O)c3cccc(N4C(=O)NC5CC4(C)Oc4c(OC)cccc45)c3)CC2)c1 (stereo unspecified) | 5 | -4% | 9% | -5% | 2%
O=C1C2C3CCCC3=C3CCCC3C2C(=O)N1c1ccccc1Cl (stereo unspecified) | . | -6% | . | . | .
Cn1c(CSc2nc3ccccc3s2)n[nH]c1=S | 3 | 25% | 7% | 30µM* | 0%
CCCCCCCC/C=C/C(=O)O | 3 | . | . | . | .
COc1cc(/C=N/Nc2ccccc2[N+](=O)[O-])cc(OC)c1O | 0 | -12% | ? | -6% | -2%
CCn1c(C(=O)OC)cc2c1ccn2-c1ccc(F)cc1 | -23 | ? | ? | 3µM* | -14%
COC(=O)[C@]12C[C@H](CC(=O)N3CCN(C(=O)C4CC4)CC3)C(=O)N(CCc3ccc(OC)c(OC)c3)C1=C[C@H](C(C)(C)C)O[C@@H]2C | -5 | . | . | . | .
COc1ccc(OCC(=O)N/N=C2\CCCCc3ccccc32)cc1 | -4 | -26% | ? | 11µM* | -19%
COCc1cc(Sc2ccc(Cl)cc2)nc(C)n1 | -8 | -2% | 1% | 0% | -3%
O=C1NN(c2ccc(Cl)c(Cl)c2)C(=O)/C1=C/c1ccc(-c2ccccc2C(=O)O)o1 | ? | 45µM* | 13µM* | 19µM* | ?
Cc1ccccc1-c1nc(CS(=O)CC(=O)NCCc2ccc(Cl)cc2)c(C)o1 (stereo unspecified) | -2 | -14% | -2% | 19µM* | 0%
C[C@H](NC(=O)N1CCn2c1nc1ccccc12)C(=O)N1CCCCC1 | -1 | ? | ? | 8.4µM* | 1%
CN1C(=O)/C(=C\C(=O)c2cccs2)c2ccccc21 | 7 | 28µM* | 4% | 17µM* | 2%
SMILES | PI4K2A inh | VDR inh | GLS inh | PLK1 PBD inh | KAT2A inh
Cc1ccc(-n2c(O)c(C=NC3CCS(=O)(=O)C3)c3ccccc3c2=O)cc1C (stereo unspecified) | -1 | 8% | 0% | -8% | 0%
COc1ccc(CN2CCN(C(=O)c3cccs3)CC2)cc1Br | 4 | 15% | -2% | -1% | -8%
CCOC(=O)C1CCN(C(=O)N2CCOCC2)CC1 | -90* | -4% | 0% | 0% | -6%
C=C1CC[C@H](O)C/C1=C/C=C1\CCC[C@]2(C)C([C@H](C)CC[C@@H](O)C(C)(C)O)CC[C@@H]12 (stereo partly specified) | . | -2% | . | . | -18%
Cc1cc(C(=O)CCl)c(C)n1CCc1ccc(Cl)cc1 | 26 | 18µM* | 11% | ? | -14%
Cc1cccc(-c2c3c(=O)n(C)c(=O)n(C)c3cn2-c2cc(N)c(Cl)cc2Cl)c1 | -3 | 23% | 6% | . | -17%
COC(=O)Cn1c2ccc(F)cc2c2nc(C)sc21 | 7 | 79µM* | -3% | ? | -2%
Cc1c(C(=O)O)c(C(=O)O)nc2ccc(N3CCOCC3)cc12 | . | . | . | . | -5%
CC(=O)Nc1ccc(S(=O)(=O)NNC(=O)c2cccc(Cl)c2)cc1 | -4 | -6% | 25% | 24µM* | -8%
S=C(NCCc1ccccc1)NN=C1CCCCCC1 | 2 | -4% | 0% | 27µM* | -15%
O=c1cc(-c2ccc(F)cc2)[nH][nH]1 | -8 | ? | 7% | 4% | -5%
C[C@H]1C(O)[C@@]23CCC4C5(C=[N+](CCO)C[C@]4(C)CCC5)C2C[C@@H]1C3 (stereo partly specified) | . | 5% | . | . | .
O=C(C=Cc1ccccc1)c1cc(Br)ccc1O | 6 | ? | -8% | -22% | .
O=C(c1ccncc1)N1CCC(Oc2cccnc2)CC1 | -3 | . | . | . | .
Oc1cccc(/C=N/N=C/c2cccc(O)c2O)c1O | -23 | -16% | 3.5µM* | 3% | -4%
Clc1ccccc1-c1nnc2sc(C3COc4ccccc4O3)nn12 (stereo unspecified) | 5 | ? | 1% | ? | ?
Cc1ccc(C)c(S(=O)(=O)/N=C2\C=C(NS(=O)(=O)c3ccccc3)C(=O)c3ccccc32)c1 | -14 | -15% | 17% | 27µM* | -3%
Cc1cc2cc3c(cc2n2c(SCC(=O)Nc4nc(-c5ccccc5)cs4)nnc12)OCO3 | 1 | . | . | . | .
C=C(C)C(=O)Nc1cccc(C2=NOC3(C2)C[C@H](C(N)=O)N(C(=O)COc2ccc(Cl)cc2)C3)c1 (stereo partly specified) | 0 | -9% | 10µM* | 24µM* | -15%
O=C(CCN1C(=O)/C(=C\C=C\c2ccccc2)SC1=S)Nc1ccccc1C(=O)O | -9 | ? | -2% | 30µM* | 1%
Cc1ccc(S(=O)(=O)/N=C(/Sc2ccccc2C(=O)O)c2ccccc2)cc1 | 4 | 3% | -7% | 19µM* | 1%
COc1ccccc1/C=C1\SC(=S)N(C(C(=O)O)c2ccccc2)C1=O (stereo unspecified) | -7 | -2% | 26% | 24µM* | -12%
O=C1CCCC2=C1Sc1ccccc1N2 | -1 | 6% | 13µM* | -21% | 0%
O=C(NCc1ccco1)C1CCN(S(=O)(=O)N2CCOCC2)CC1 | -85* | -14% | 4% | -3% | 18%
